Screens deposited in PubChem by National Center for Advancing Translational Sciences (NCATS).
Marburg entry inh: blocks Marburg virus binding to or entry into cells | Marburg virus pseudotyped entry inhibition, cell reporter | Potency, µM (titrated, usually from 37.8 µM), inactives show top-dose activity change, negative = inhibition, actives largely listed as inhibitors | hit rate 1.8% among 300,000 | AID 540276; calls by dose curve; tested in HEK293 cells; further: potency means the concentration at half of the fitted maximal effect
FMDV antiviral: antivirals against foot and mouth disease virus | FMDV antiviral cell-based qHTS | Potency, µM (top dose mostly 57.9 µM), for the others: at the top dose activity change, negative = inhibition, hits mostly inhibitors | hit rate 1.2% among 410,000 | AID 1159524; calls by dose curve; tested in HEK293T cells; further: read-out not given here; potency means the concentration at half of the fitted maximal effect; nearly all actives have a fitted effect of over 45% in size
HCV inh: blocks hepatitis C virus; Huh7.5.1 HCVcc-Cre infection, luciferase reporter, 44 h; Potency, µM (top dose mostly 41.8 µM), for inactives: top-dose activity change, negative = inhibition, hits mostly inhibitors; hit rate 3.4% among 340,000; AID 651820; further: potency means the concentration at half of the fitted maximal effect
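Infectious HCVcc-Cre (~0.5 moi) was added to cells just after compound, with cells seeded 4 h earlier at 1,000 per well. Luciferase activity after 44 h culture reported infection; substrate was incubated 15 min at room temperature before reading.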
Giardia FBPA inh-1: inhibitors of Giardia lamblia fructose-1,6-bisphosphate aldolase | A8B2U2 | purified Giardia FBPA | Potency, µM (top dose mostly 59.6 µM), inactives show at the top dose activity, negative = inhibition, most hits filed as inhibitors | hit rate 0.71% among 290,000 | AID 2451; further: potency means the concentration at half of the fitted maximal effect; nearly all actives have a fitted effect of over 55% in size
Target sequence (A8B2U2 whole entry, looked up): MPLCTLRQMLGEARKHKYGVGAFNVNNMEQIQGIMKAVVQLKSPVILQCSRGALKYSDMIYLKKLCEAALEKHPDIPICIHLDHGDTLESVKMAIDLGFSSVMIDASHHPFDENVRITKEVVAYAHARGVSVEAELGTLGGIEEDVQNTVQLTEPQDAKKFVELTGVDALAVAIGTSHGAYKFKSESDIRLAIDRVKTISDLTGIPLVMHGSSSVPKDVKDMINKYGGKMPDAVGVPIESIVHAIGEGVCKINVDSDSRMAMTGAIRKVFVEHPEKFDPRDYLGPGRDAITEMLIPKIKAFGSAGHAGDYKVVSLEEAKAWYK
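Giardia FBPA (40 nM reagent) was preincubated 10 min at RT with compound (up to 57.5 uM final), then substrate plus GAPDH/TPI/NAD/arsenate coupling system with diaphorase/resazurin was added; resorufin fluorescence (525/598 nm) was read after 20 min.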
HCMV antiviral: inhibitors of human cytomegalovirus; hit rate 4.5% among 410,000; AID 1259415; activity change, negative = inhibition, % at 57.5 µM; HFF cells, HCMV-luciferase reporter, 72 h; active compounds read low; in the data active means activity change below about -60%; inconclusive means no clear call, values can overlap the other calls; inactive means above about -39%
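Inhibition of viral replication was scored as loss of reporter luminescence in HFFs infected with HCMV-luciferase (MOI 1 PFU/cell) for 72 h; compounds tested at 2 doses, normalized to buffer and Salinomycin controls.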
LASV entry inh: blocks Lassa virus binding to or entry into cells | Lassa virus pseudotype entry inhibition, cell reporter | Potency, µM (titrated, usually from 37.9 µM), inactives show top-dose activity change, negative = inhibition, most hits filed as inhibitors | hit rate 1.2% among 300,000 | AID 540256; calls by dose curve; tested in HEK293 cells; further: potency means the concentration at half of the fitted maximal effect; nearly all actives have a fitted effect of over 50% in size
Giardia growth: inhibitors of Giardia lamblia growth. shares compounds with Giardia FBPA inh-1. Giardia lamblia trophozoite growth inhibition. Potency, µM (titrated, usually from 57.5 µM), for the others: at the top dose activity change, negative = inhibition, hits mostly inhibitors. hit rate 5% among 1,500;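 further: potency means the concentration at half of the fitted maximal effect; trophozoites exposed to compound for 48 h at 37 °C; nearly all actives have a fitted effect of over 70% in size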
Mammal cell tox: counter-screen for Giardia aldolase inhibitors: mammalian cell toxicity. shares compounds with Giardia FBPA inh-1. mammalian cell viability counter-screen, qHTS. Potency, µM (highest dose often 57.5 µM), for the others: at the highest dose viability change, negative = toxicity, most hits filed as inhibitors. hit rate 4% among 1,500. AID 2786;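 further: Chinese hamster ovary cells used as mammalian cytotoxicity surrogate; viability measured as cellular ATP by luminescence; potency means the concentration at half of the fitted maximal effect; compound exposure lasted 48 h before reading; nearly all actives have a fitted effect of over 60% in size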
Giardia FBPA inh-2: confirmation of Giardia fructose-bisphosphate aldolase inhibitors. Potency, µM (series often up to 57.5 µM), without a hit: top-dose activity change, negative = inhibition, usual class: inhibitors. hit rate 5% among 1,500. AID 2787. purified Giardia aldolase enzyme activity, qHTS. shares compounds with Giardia FBPA inh-1; further: potency means the concentration at half of the fitted maximal effect; nearly all actives have a fitted effect of over 45% in size
Rabbit aldolase: rabbit FBP aldolase inhibition by Giardia aldolase hits | shares compounds with Giardia FBPA inh-1 | Rabbit muscle FBPA enzyme inhibition, selectivity counter-screen | Potency, µM (highest dose often 57.5 µM), without a hit: at the top dose activity, negative = inhibition, usual class: inhibitors | hit rate 4% among 1,500 | AID 2794; further: potency means the concentration at half of the fitted maximal effect; nearly all actives have a fitted effect of over 60% in size
Target sequence (P00883 whole entry, looked up): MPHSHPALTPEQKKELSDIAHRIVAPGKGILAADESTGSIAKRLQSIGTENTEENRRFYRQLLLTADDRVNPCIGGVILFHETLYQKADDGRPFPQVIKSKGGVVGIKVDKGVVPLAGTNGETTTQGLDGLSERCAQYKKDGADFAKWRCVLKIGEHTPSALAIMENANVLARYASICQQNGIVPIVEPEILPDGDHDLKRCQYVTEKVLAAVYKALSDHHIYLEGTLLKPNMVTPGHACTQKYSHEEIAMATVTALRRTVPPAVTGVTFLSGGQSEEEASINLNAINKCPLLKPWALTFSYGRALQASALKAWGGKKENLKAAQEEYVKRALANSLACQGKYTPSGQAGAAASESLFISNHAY
GAPDH coupling: counter-screen for Giardia aldolase inhibitors: GAPDH coupling enzyme. shares compounds with Giardia FBPA inh-1. GAPDH coupling enzyme counterscreen, biochemical, qHTS. Potency, µM (top dose mostly 57.5 µM), for the others: at the top dose activity change, negative = inhibition, usual class: inhibitors. hit rate 6% among 1,500. AID 2795; further: potency means the concentration at half of the fitted maximal effect; nearly all actives have a fitted effect of over 55% in size
* = called active by the depositor; ? = inconclusive; · = no result shown; ! = not active in a repeat; [ ] = remark or other dose. In the library only some 8.3% were active in any assay of this set; here they are far more common. Unless noted, the call rests on the fitted dose curve; in most records, active means well fitted curve in the direction sought with a large enough effect; inconclusive means small, poorly fitted or top-dose-only effect, or another doubt; inactive means no such curve, though single readings can be large; an effect the other way counts as inactive or inconclusive. On the % scale 0 is the no-effect control and ±100 the full control effect.

SMILES	Marburg entry inh	FMDV antiviral	HCV inh	Giardia FBPA inh-1	HCMV antiviral	LASV entry inh	Giardia growth	Mammal cell tox	Giardia FBPA inh-2	Rabbit aldolase	GAPDH coupling
Cc1cc(C)nc(N/N=C/c2ccccc2OCC(=O)O)n1	16%[46.1 µM]	-7%	4%	5µM*	39	?	10%[38.3 µM]	-3%	-1%	-2%	-14%
CO/N=C(/C(=O)N[C@@H]1C(=O)N2C(C(=O)O)=CCS[C@H]12)c1cnc(N)s1	·	·	·	16µM*	·	·	-21%	3%	-13%	-8%	-6%
Cc1ccc(N2C(=O)CC(Sc3ncn[nH]3)C2=O)cc1C (centres undefined)	-7%	-10%	5%	18µM*	-17	?	-22%	28%	0%	-2%	0%
Cc1c(-c2nnc(SCC(=O)Nc3ccc(Cl)cc3)o2)nnn1-c1ccc(F)cc1	·	10%	·	·	39	28%[46.1 µM]	·	·	·	·	·
COc1ccc2c(c1)c(C(O)CN1CCN(Cc3ccc4c(c3)OCO4)CC1)c(C)n2C (centres undefined)	?	0%	?	-26%	-19	?	·	·	·	·	·
CCCN1CCc2cc(O)cc3c2[C@H]1Cc1ccc(O)c(O)c1-3	35µM*!	-14%	?	·	-7	-37%	·	·	·	·	·
COc1ccccc1N1CCN(C(=O)CCS(=O)(=O)c2cc(Br)cc3c2N(C(=O)C2CC2)CC3)CC1	?	-30%	·	·	-14	-8%[46.1 µM]	·	·	·	·	·
COc1ccc(NC(=O)Cn2c(=O)n(-c3ccc(C)cc3)c(=O)c3c2c2cc(C)ccc2n3C)cc1	·	5%	·	·	18	24%[46.1 µM]	·	·	·	·	·
CCOC(=O)c1[nH]cnc1C(=O)NC(C)C	?	-11%	15%	-28%	22	-13%	·	·	·	·	·
C/C(=N\N1C(=O)CSC1=S)c1ccc(Br)cc1	26%[46.1 µM]	-8%	19%	16µM*	57	-18%	-16%	6%	-12%	2%	-6%
O=c1cc(-c2ccccc2)[nH]n1-c1ccccc1	?	10%	2%	·	-29	-6%[46.1 µM]	·	·	·	·	·
O=C1C[C@H](c2ccccc2)n2nc(N3C(=O)c4ccccc4C3=O)nc2N1	3%	·	·	·	·	·	·	·	·	·	·
C=C(C)CSc1nc2sc3c(c2c(=O)n1Cc1ccccc1)CC(C)(CC)OC3 (centres undefined)	·	-14%	·	·	-1	-18%[46.1 µM]	·	·	·	·	·
O/N=C/c1ccc2ccccc2n1	?	0%	23%	0%	97	20%	·	·	·	·	·
O=C(N/N=C/C=C/c1ccco1)c1cnccn1	2%[46.1 µM]	31%	13%	20µM*	63	-2%	3%[10.4 µM]	12%	?	-11%	?
COc1ccccc1N1CCN(CC(=O)c2ccc(F)cc2)CC1	·	37%	-9%	16µM*	54	·	-24%	7%	-18%	3%	5%
CC(=O)Nc1nc(C)nc(-c2ccccc2)c1C(C)=O	14%	14%	6%	16µM*	14	11%	23%	-7%	3%	9%	10%
COc1ccccc1OCC#CCN1CCCC(C)C1 (centres undefined)	·	13%	18%	?	-1	·	·	·	·	·	·
Cn1c(O)c(C(c2ccccn2)c2c(O)n(C)c(=S)[nH]c2=O)c(=O)[nH]c1=S	-7%	-7%	17%	18µM*	2	2%	15%	-1%	3%	-1%	17%
COc1ccc(CCN(C)Cc2ccncc2)cc1OC	6%	-17%	5%	?	0	-4%	·	·	·	·	·
O=C(CN1CCC(c2nc3ccccc3s2)CC1)NCc1cccs1	?	16µM*	3.2µM*	1%	-94*	?	·	·	·	·	·
O=C(O)c1ccccc1-c1ccc(/C=C2\SC(=O)N(c3ccccc3)C2=O)o1	·	93%	4%	-3%	128	·	·	·	·	·	·
N/C(=N\NC(=O)Nc1ccccc1)c1ccccn1	?	47%	12%	20µM*	60	-24%	-10%[10.4 µM]	-1%	-7%	5%	-1%
CC(=O)NCCNc1nc(-c2cccnc2)nc2ccccc12	·	-6%	·	-6%	·	·	·	·	·	·	·
CC(C)(C)c1ccc(OCC(O)CN2CCN(C(=O)c3ccccc3)CC2)cc1 (centres undefined)	·	-25%	-1%	14µM*	10	·	-12%	-17%	-8%	-13%	-2%
SMILES	Marburg entry inh	FMDV antiviral	HCV inh	Giardia FBPA inh-1	HCMV antiviral	LASV entry inh	Giardia growth	Mammal cell tox	Giardia FBPA inh-2	Rabbit aldolase	GAPDH coupling
CC(C)(C)c1nnc(N/N=C/c2ccc(Br)cc2)n(N)c1=O	?	-8%	-21%	4%	12	-10%	·	·	·	·	·
CCOc1cc(/C=N/N=C(N)N)ccc1OCc1ccc(Cl)cc1	?	-21%	?	2%	-24	?	·	·	·	·	·
CC(C)C(=O)SCCCCCCC(=O)Nc1nc(-c2ccccc2)cs1	·	·	·	4%	·	·	·	·	·	·	·
COc1cc(N=c2ssnc2Cl)cc(OC)c1	7%	40µM*	-20%	16µM*	33	-6%	-3%[10.4 µM]	-9%	-3%	-11%	16%
Cc1cc(C)c(C#N)c(SCc2nnc(-c3ccccc3)o2)n1	1.2µM*	?	?	0%	-93*	1.2µM*	·	·	·	·	·
CCOc1ccc(NC(=O)CC(NCc2ccccn2)C(=O)O)cc1 (centres undefined)	4%[46.1 µM]	-4%	3%	5µM*	-21	-6%[46.1 µM]	-14%[38.3 µM]	22%	13%	-5%	-25%
Cc1ccccc1NC(=O)c1sc2nc3c(cc2c1N)CCCC3	?	0%	·	·	41	12%[46.1 µM]	·	·	·	·	·
COc1ccccc1N1CCN(Cc2ccc(SC)cc2)CC1	·	-26%	?	16µM*	-33	·	-17%	-8%	5%	0%	1%
O=C(NC(=S)Nn1cnnc1)c1ccc(F)cc1Cl	24%[46.1 µM]	-3%	15%	14µM*	24	17%	-14%	11%	-1%	12%	13%
CCOC(=O)Cc1csc(NC(=O)CN2CCOCC2)n1	-16%[46.1 µM]	7%	-4%	14µM*	-2	10%[46.1 µM]	0%[10.4 µM]	1%	4%	5%	15%
O=C(CN1CCN(S(=O)(=O)c2ccc(F)cc2)CC1)c1ccc(O)c(O)c1	-2%[46.1 µM]	-19%	2%	20µM*	47	-9%	-6%	-13%	-29%	-17%	2%
N#Cc1cccc(N=c2ssnc2Cl)c1	2%[46.1 µM]	?	-15%	20µM*	8	-8%	?	2%	-11%	?	13%
